In publication PMC4666376, “Characterisation of aptamer–target interactions by branched selection and high-throughput sequencing of SELEX pools” one finds binding signal data, which are given here for 29 sequences.

For the assay, the target named is PAI-1 wild type, active (human, UniProt P05121 24-402). Put plainly: branched SELEX with high-throughput sequencing; PAI-1 immobilised on polyclonal anti-PAI-1 antibody; HBS (10 mM HEPES pH 7.4, 140 mM NaCl), 2 mM MgCl2, 2 mM CaCl2, 0.1% BSA; RNA pool 100 nM; PAI-1 captured on antibody-coated wells; 45 min; binding temperature not stated (PAI-1 capture at room temperature); high values mean tight binding.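 Further: Pool frequency after one selection round with this target divided by frequency before selection.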 The conditions noted are these: protein: recombinant; tags: N-terminal His6; structured_RNA; 2'-F pyrimidines.
Chain of PAI-1 wild type, active (P05121 24-402): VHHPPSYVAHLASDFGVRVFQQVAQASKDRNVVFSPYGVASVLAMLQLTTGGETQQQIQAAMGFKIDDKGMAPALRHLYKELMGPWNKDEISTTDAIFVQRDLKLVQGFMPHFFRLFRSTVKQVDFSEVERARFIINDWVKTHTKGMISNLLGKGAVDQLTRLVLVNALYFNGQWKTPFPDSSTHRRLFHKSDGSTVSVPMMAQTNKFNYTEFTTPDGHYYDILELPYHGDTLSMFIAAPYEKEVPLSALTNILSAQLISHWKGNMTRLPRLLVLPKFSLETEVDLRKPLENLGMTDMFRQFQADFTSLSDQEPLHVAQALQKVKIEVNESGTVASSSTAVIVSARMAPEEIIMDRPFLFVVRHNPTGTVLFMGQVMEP
“GGGGCCACCAACGACAUUGUCGUAGCCGGACUCCACCGGUGACCAAUGAGCGUUGAUAUAAAUAGUGCCCAUGGAUC”: the binding signal is 0.57 enrichment factor. As for “GGGGCCACCAACGACAUUACACUGUAGAGAAUACCCAAUUCUCGACUAGAUGCGUUGAUAUAAAUAGUGCCCAUGGAUC”, the figure is 0.74 enrichment factor; as for “GGGGCCACCAACGACAUUAUUUUCCGGUCGUUUAGGUGUUCAACACUCCGGAUGUUGAUAUAAAUAGUGCCCAUGGAUC”, 8.72 enrichment factor.

For the sequence “GGGGCCACCAACGACAUUGUUGAGCGCUGAGUUUCUGCGUUAGUUCUGUCAAUGUUGAUAUAAAUAGUGCCCAUGGAUC”, the binding signal turned out to be 3.37 enrichment factor. As for “GGGGCCACCAACGACAUUAGCAGUCGUAGGCCGUAAUGGCUGACCUGUAUGACGUUGAUAUAAAUAGUGCCCAUGGAUC”, the figure is 0.68 enrichment factor. As for “GGGGCCACCAACGACAUUGACCCAUCUCGCGUUUCCGGGAUGACUAGUAGAAUGUUGAUAUAAAUAGUGCCCAUGGAUC”, the figure is 0.56 enrichment factor; as for “GGGGCCACCAACGACAUUACGUAGUUGCCUAAUAAAGGUAGCGAUUUGGAUUCGUUGAUAUAAAUAGUGCCCAUGGAUC”, 1.28 enrichment factor; as for “GGGGCCACCAACGACAUUAAGUUCGUCCCCGUAAGCUCUUACGGGGUCUAUGCGUUGAUAUAAAUAGUGCCCAUGGAUC”, 5.92 enrichment factor. On to “GGGGCCACCAACGACAUUCACACAACGUAGGCUCGUGAGCCGAUCAGUGAUUAGUUGAUAUAAAUAGUGCCCAUGGAUC”, for which the binding signal is 0.81 enrichment factor. Consider “GGGGCCACCAACGACAUUACGUAGCUGGGUUUCACCAGCGAUUAGUUGUUGAUAUAAAUAGUGCCCAUGGAUC”, for which the binding signal came out at 0.7 enrichment factor.

For “GGGGCCACCAACGACAUUGCCGUAGGUGCGGGAACACUUCACCGAUCGAUGUUGUUGAUAUAAAUAGUGCCCAUGGAUC”, the binding signal turned out to be 2.29 enrichment factor. Consider “GGGGCCACCAACGACAUUACCAUGUAGGCGUAAUUUCACGCUGACCAAGUGUUGUUGAUAUAAAUAGUGCCCAUGGAUC”, for which the binding signal came out at 1.19 enrichment factor. As for “GGGGCCACCAACGACAUUGUGACCCACCAUUAUAUGGUGACUAGUAGCGUGUUGUUGAUAUAAAUAGUGCCCAUGGAUC”, the figure is 0.17 enrichment factor. Take “GGGGCCACCAACGACAUUUAAGUUCGUCUCACUGACUCUGCAGUGAGUCUAAUGUUGAUAUAAAUAGUGCCCAUGGAUC”: the binding signal was 7.58 enrichment factor.

Consider “GGGGCCACCAACGACAUUGAUCACUAAGGUUAGACCGGAGUGCCGUAGAAUGCGUUGAUAUAAAUAGUGCCCAUGGAUC”, for which the binding signal is 0.88 enrichment factor. With “GGGGCCACCAACGACAUUACACUGUAGCGAGCCAGACUCGCGACCAAAUGCGUUGAUAUAAAUAGUGCCCAUGGAUC”, the binding signal turned out to be 0.89 enrichment factor. Then “GGGGCCACCAACGACAUUGAGUCUAGACAAAAUUGUCUUAAGUUCGUCUUAAUGUUGAUAUAAAUAGUGCCCAUGGAUC”, with 7.89 enrichment factor; and “GGGGCCACCAACGACAUUCCGUCCGUGUUCAGUUAACACGCAUGUGUUUUGUGGUUGAUAUAAAUAGUGCCCAUGGAUC”, with 1.36 enrichment factor. With “GGGGCCACCAACGACAUUCCUGCAACGUAGGCGCGUAAGCUCCGAUCAAGGAUGUUGAUAUAAAUAGUGCCCAUGGAUC”, the binding signal turned out to be 0.53 enrichment factor.

Consider “GGGGCCACCAACGACAUUCGACCAGACGACAAGUCGUCGCACCGUAGAGUGUAGUUGAUAUAAAUAGUGCCCAUGGAUC”, for which the binding signal was found to be 0.15 enrichment factor.

Regarding “GGGGCCACCAACGACAUUCAGGCCGUAGGAUGUUAUAUCCGAUCCUGAUCUUCGUUGAUAUAAAUAGUGCCCAUGGAUC”, the binding signal was 1.4 enrichment factor.

For “GGGGCCACCAACGACAUUCUCGAGAGAGACCUUCCUCGUUAUACGGGGAGUUCGUUGAUAUAAAUAGUGCCCAUGGAUC”, the binding signal came to 0.56 enrichment factor.

For the sequence “GGGGCCACCAACGACAUUUGACAUCGUAGGCAAAAAAGCUGACUGUUCAGAUUGUUGAUAUAAAUAGUGCCCAUGGAUC”, the binding signal was determined as 2.86 enrichment factor. For “GGGGCCACCAACGACAUUGAACGUAAGGAGAGUGCGCUUACCGCACAAUGUUUGUUGAUAUAAAUAGUGCCCAUGGAUC”, the binding signal worked out at 0.43 enrichment factor. Then “GGGGCCACCAACGACAUUCAACGACCAGUACGUGUGAGGGCGUACAUCAUGUAGUUGAUAUAAAUAGUGCCCAUGGAUC”, with 0.37 enrichment factor. In the case of “GGGGCCACCAACGACAUUUGCGUAAGCAUCCUUCGAUGUACCACAUCGAGAUCGUUGAUAUAAAUAGUGCCCAUGGAUC”, the binding signal amounted to 1.04 enrichment factor. For the sequence “GGGGCCACCAACGACAUUGCCGUAGGCGAUAAUACAUCGCUGAUCAUUUGUACGUUGAUAUAAAUAGUGCCCAUGGAUC”, the binding signal stood at 2.34 enrichment factor.

Turning to “GGGGCCACCAACGACAUUAAGUUCGUCCCGCAUGGUACGAUGCGGGUCUAUGCGUUGAUAUAAAUAGUGCCCAUGGAUC”, the binding signal was determined as 6.47 enrichment factor.

For “GGGGCCACCAACGACAUUCGGGACUACGUAGGCGGAUUCGCCGAUUACCCGUUGUUGAUAUAAAUAGUGCCCAUGGAUC”, the binding signal came to 0.7 enrichment factor.
